According to PubChem BioAssay AID2313 (Broad Institute, 2010):
Hit rate of the full screen: of about 22,000 compounds, about 460 (2.1%) were called active. Another 2% or so got no clear call; they are omitted. This is one part of a sample in which actives are shown more often than they occur. A number with no mark means an inactive call.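 How the source made its calls: active means mean inhibition across valid replicates above about 65% (limit read from the data); inconclusive means mean under the limit, yet half or more replicates past it; inactive means the rest.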

Assay: Hedgehog pathway signaling inhibitors, primary screen, luminescence, Shh-LIGHT2 cells, Gli-luciferase (AID 2313);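 further: pathway switched on by Shh-conditioned medium diluted 1 in 25 in low serum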
Conditions: Shh-LIGHT2 Gli-luciferase reporter, 30 h; hits give high values

Structure (SMILES) | inhibition
CN(C)C(=O)Oc1cc(OC(=O)N(C)C)cc(C(O)CNC(C)(C)C)c1 (stereo not given) | 33.4%
CCCCC/C=C\C/C=C\C/C=C\C/C=C\CCCCCC(=O)NCCO | -36.6%
COC(/C=C/CC/C=C/C(=O)O)C(O)C(C)C(O)/C(C)=C/C(C)C(=O)CCCC1CC(=O)NC(=O)C1 (stereo not given) | -22.8%
COc1c(C(C)C)cc2c(c1O)[C@@]1(C(=O)O)CCCC(C)(C)C1CC2 (stereo not given in full) | -14.7%
C=CC(C)(C)c1cc2cc3c(cc2oc1=O)O[C@H](C(C)(C)O)C3 | -36.2%
CC(C)Nc1nc(Cl)nc(NC(C)C)n1 | -55.8%
CC(C)[C@@]1(NC(=O)[C@@H]2CC3c4cccc5[nH]cc(c45)C[C@H]3N(C)C2)O[C@@]2(O)[C@@H]3CCCN3C(=O)[C@H](Cc3ccccc3)N2C1=O (stereo not given in full) | 21.5%
c1ccc2c(c1)[I+]c1ccccc1-2 | 88.8% (active)
CCCCCCCCCCCCCC(=O)O[C@@H]1[C@@H](C)[C@@]2(O)[C@@H](C=C(CO)C[C@]3(O)C(=O)C(C)=C[C@@H]23)[C@@H]2C(C)(C)[C@]12OC(C)=O | 87% (active)
CCCCC/C=C\C/C=C\C/C=C\CCCCCCC(=O)NCCO | -2.94%
CC(C)c1c(CN(C)C(C)Cc2ccccc2)n(C)n(-c2ccccc2)c1=O (stereo not given) | -38.5%
O=C(c1ccccc1)C12CN3CN(CN(C3)C1)C2 | -5.62%
CC=C1CN2C3CC1C1(C(=O)OC)C2CC2(c4ccccc4N(C)C32)C1O (stereo not given) | 11.9%
C[C@H]1CCC/C=C/C2C[C@H](O)C[C@H]2[C@H](O)/C=C\C(=O)O1 (stereo not given in full) | 107% (active)
C[C@@H]1O[C@@H](O[C@@H]2C=C3CC[C@@H]4C(C[C@@H](O)[C@]5(C)[C@@H](c6ccc(=O)oc6)CC[C@]45O)[C@@]3(C)CC2)[C@H](O)[C@H](O)[C@H]1O[C@@H]1O[C@H](CO)[C@@H](O)[C@H](O)[C@H]1O (stereo not given in full) | -37.6%
